Drawing on PubChem BioAssay (NCI), this text covers growth for four compounds.

Each structure is given as a SMILES string. About 83,000 compounds went through this panel and 20% of them were active in at least one assay; those are over-represented in the sample as a whole.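 Step 1: grow cells in 96-well plates. Step 2: add test compound at a single concentration. Step 3: incubate 48 h. Step 4: record percent growth.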 Unmarked numbers belong to inactive results. How the source made its calls: active means growth percent below 10; inactive means the rest.

In this assay the test system is MDA-MB-468 breast. Nature of the assay: NCI-60 one-dose screen, 48 h (100 = growth as untreated, 0 = no growth, -100 = all killed). To be noted: 10 µM unless noted.

Consider `COc1cc2c(cc1O)CCN1C[C@@H](CC(C)C)[C@@H](O)C[C@@H]21`, for which the growth was 103%.
Under `O[C@@H]1CCO[C@H](c2ccc3ccccc3c2)C1` stands 107%.
With `Clc1cccc(Cl)c1/C=C/c1cc(/C=C/c2c(Cl)cccc2Cl)[nH]n1` the figure was 12.4%; with `Cc1cc(=O)n(C(=O)Nc2ccccc2Cl)c2cc(O)ccc12`, 104%.
